From PubChem BioAssay (EPA / NIEHS)
Where “and” joins values, the source holds several entries; their conditions need not be identical. Identical values can stand only once. Some structures have more than one record in an assay (separate samples or runs), and their calls can disagree. Calls of active or inactive are those of the source. The calls were made as follows: active = hit-call score of the fitted dose curve at least 0.9, where 1 is the maximum; inactive = score below 0.9.

Legend:
[1] = read-out: Tissue Factor, F3 (gene 2152); assay: BSK_CASM3C_TissueFactor: BioMAP Diversity Plus: CASM3C Assay for Tissue Factor Biomarker Activity (AID 2283052); conditions: primary human coronary artery smooth muscle cells; actives raise or lower the signal;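 also: cell surface tissue factor protein level read by ELISA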
[2] = read-out: Interferon-gamma inducible Protein 10 (IP10), CXCL10 (gene 3627); assay: BSK_hDFCGF_IP10: BioMAP Diversity Plus: hDFCGF Assay for Interferon-gamma inducible Protein 10 (IP10) Biomarker Activity (AID 2283053); conditions: primary human foreskin fibroblasts; actives raise or lower the signal
Procedure, shortened: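 ELISA quantification of IP-10 after a 24 h chemical exposure of human dermal foreskin fibroblast primary cultures. Both increases and decreases versus DMSO fitted.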

[3] = read-out: Urokinase-type plasminogen activator receptor (uPAR), PLAUR (gene 5329); assay: BSK_CASM3C_uPAR: BioMAP Diversity Plus: CASM3C Assay for Urokinase-type plasminogen activator receptor (uPAR) Biomarker Activity (AID 2283054); conditions: primary human coronary artery smooth muscle cells; actives raise or lower the signal;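 also: cell-surface uPAR protein level quantified by ELISA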
[4] = read-out: Vascular cell adhesion molecule 1 (VCAM1), VCAM1 (gene 7412); assay: BSK_CASM3C_VCAM1: BioMAP Diversity Plus: CASM3C Assay for Vascular cell adhesion molecule 1 (VCAM1) Biomarker Activity (AID 2283055); conditions: primary human coronary artery smooth muscle cells; actives raise or lower the signal;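 also: VCAM-1 protein level quantified by ELISA on the cells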
[5] = read-out: Collagen III, COL3A1 (gene 1281); assay: BSK_hDFCGF_CollagenIII: BioMAP Diversity Plus: hDFCGF Assay for Collagen III Biomarker Activity (AID 2283056); conditions: primary human foreskin fibroblasts; actives raise or lower the signal
Procedure, shortened: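 ELISA readout of Collagen III in human dermal (foreskin) fibroblasts, taken 24 h post-treatment. Gain or loss relative to DMSO vehicle fitted in both directions.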

[6] = read-out: Epidermal growth factor receptor (EGFR), EGFR (gene 1956); assay: BSK_hDFCGF_EGFR: BioMAP Diversity Plus: hDFCGF Assay for Epidermal growth factor receptor (EGFR) Biomarker Activity (AID 2283057); conditions: primary human foreskin fibroblasts; actives raise or lower the signal
Procedure, shortened: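 EGFR levels by ELISA in human dermal fibroblast cultures, 24 h post-treatment, fitted bidirectionally versus DMSO. Parallel wells stained with sulforhodamine B to detect overt cytotoxicity.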

[7] = read-out: Interleukin-8 (IL8), CXCL8 (gene 3576); assay: BSK_hDFCGF_IL8: BioMAP Diversity Plus: hDFCGF Assay for Interleukin-8 (IL8) Biomarker Activity (AID 2283058); conditions: primary human foreskin fibroblasts; actives raise or lower the signal
Procedure, shortened: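 IL-8 levels read by ELISA at 24 hours after dosing human skin fibroblast cultures. Parallel SRB staining assessed overt cytotoxicity, and gain or loss of signal was fitted against DMSO control.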

[8] = BSK_hDFCGF_Proliferation: Cell Proliferation Assessment in the BioMAP Diversity Plus: hDFCGF Assay (AID 2283059); conditions: primary human foreskin fibroblasts;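 also: curves fitted for both rise and fall of signal versus DMSO baseline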
Procedure, shortened: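 This proliferation readout used SRB total-protein staining of human foreskin fibroblasts […], normalized to DMSO with bidirectional curve fitting.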

[9] = read-out: Macrophage colony-stimulating factor (MCSF), CSF1 (gene 1435); assay: BSK_hDFCGF_MCSF: BioMAP Diversity Plus: hDFCGF Assay for Macrophage colony-stimulating factor (MCSF) Biomarker Activity (AID 2283060); conditions: primary human foreskin fibroblasts; actives raise or lower the signal
Procedure, shortened: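 M-CSF levels read by ELISA at 24 h post-dosing in human skin fibroblasts. Parallel cultures stained with SRB assessed cytotoxicity at the same time point; response fitted in both directions against the DMSO baseline.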

[10] = BSK_hDFCGF_SRB: Viability Assessment in the BioMAP Diversity Plus: hDFCGF Assay (AID 2283061); conditions: primary human foreskin fibroblasts;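 also: cells exposed to compound for 24 h before the read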
Procedure, shortened: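 Viability was read as total protein: after 10% TCA fixation, wells were stained with 0.1% sulforhodamine B and read at 560 nm. Primary human foreskin fibroblasts were dosed for 24 h, with bidirectional fitting versus DMSO.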

[11] = read-out: TIMP metallopeptidase inhibitor 1 (TIMP1), TIMP1 (gene 7076); assay: BSK_hDFCGF_TIMP1: BioMAP Diversity Plus: hDFCGF Assay for TIMP metallopeptidase inhibitor 1 (TIMP1) Biomarker Activity (AID 2283062); conditions: primary human foreskin fibroblasts; actives raise or lower the signal
Procedure, shortened: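 TIMP-1 measured by ELISA 24 h after chemical dosing of primary human skin fibroblasts, with gain or loss fitted relative to DMSO. Parallel SRB staining (560 nm) monitored overt cytotoxicity.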

[12] = read-out: Monokine induced gamma interferon (MIG), CXCL9 (gene 4283); assay: BSK_hDFCGF_MIG: BioMAP Diversity Plus: hDFCGF Assay for Monokine induced gamma interferon (MIG) Biomarker Activity (AID 2283063); conditions: primary human foreskin fibroblasts; actives raise or lower the signal
Procedure, shortened: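 Human primary foreskin fibroblasts in the hDFCGF system, exposed to test chemical for 24 h; MIG measured by ELISA. Bidirectional curve fitting against DMSO negative control as activity baseline.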

[13] = read-out: Matrix Metallopeptidase 1 (MMP1), MMP1 (gene 4312); assay: BSK_hDFCGF_MMP1: BioMAP Diversity Plus: hDFCGF Assay for Matrix Metallopeptidase 1 (MMP1) Biomarker Activity (AID 2283064); conditions: primary human foreskin fibroblasts; actives raise or lower the signal
Procedure, shortened: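 MMP1 levels quantified by ELISA 24 h after dosing human dermal fibroblast cultures, with parallel SRB total-protein staining for overt cytotoxicity. Data fitted in both directions against DMSO baseline.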

[14] = read-out: Vascular cell adhesion molecule 1 (VCAM1), VCAM1 (gene 7412); assay: BSK_hDFCGF_VCAM1: BioMAP Diversity Plus: hDFCGF Assay for Vascular cell adhesion molecule 1 (VCAM1) Biomarker Activity (AID 2283065); conditions: primary human foreskin fibroblasts; actives raise or lower the signal;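 as to AC50: VCAM-1 protein level quantified by ELISA after 24 h chemical exposure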
Procedure, shortened: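 ELISA readout of VCAM-1 on human dermal fibroblast primary cultures, 24 h after chemical exposure. Gain or loss of signal fitted in both directions against DMSO baseline.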

[15] = read-out: Plasminogen activator inhibitor-1 (PAI1), SERPINE1 (gene 5054); assay: BSK_hDFCGF_PAI1: BioMAP Diversity Plus: hDFCGF Assay for Plasminogen activator inhibitor-1 (PAI1) Biomarker Activity (AID 2283066); conditions: primary human foreskin fibroblasts; actives raise or lower the signal
Procedure, shortened: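 PAI-1 levels in human dermal foreskin fibroblasts were quantified by ELISA 24 h after dosing, with gain or loss analysed against DMSO. Overt cytotoxicity was checked by sulforhodamine B total-protein staining in parallel cultures.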

[16] = read-out: Intercellular Adhesion Molecule 1 (ICAM1), ICAM1 (gene 3383); assay: BSK_KF3CT_ICAM1: BioMAP Diversity Plus: KF3CT Assay for Intercellular Adhesion Molecule 1 (ICAM1) Biomarker Activity (AID 2283067); conditions: primary human keratinocytes with fibroblasts; actives raise or lower the signal
Procedure, shortened: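 Cell-surface ICAM-1 was measured by ELISA 24 h after dosing primary human skin keratinocytes co-cultured with fibroblasts. Parallel SRB staining tracked overt cytotoxicity. Gain or loss of signal was fitted relative to DMSO.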

[17] = read-out: Interferon-gamma inducible Protein 10 (IP10), CXCL10 (gene 3627); assay: BSK_KF3CT_IP10: BioMAP Diversity Plus: KF3CT Assay for Interferon-gamma inducible Protein 10 (IP10) Biomarker Activity (AID 2283068); conditions: primary human keratinocytes with fibroblasts; actives raise or lower the signal
Procedure, shortened: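 Signal is secreted/surface IP-10 by ELISA in a human primary skin co-culture of keratinocytes and foreskin fibroblasts, taken 24 h post-dosing; DMSO served as negative control.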

[18] = BSK_KF3CT_SRB: Viability Assessment in the BioMAP Diversity Plus: KF3CT Assay (AID 2283069); conditions: primary human keratinocytes with fibroblasts;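 also: read 24 h after compound addition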
Procedure, shortened: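 Cytotoxicity was gauged by SRB staining (0.1% SRB, 10% TCA fixation, 560 nm) of parallel cultures at 24 h. The cells were primary human skin keratinocytes co-cultured with fibroblasts, and activity was fitted in both directions against DMSO.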

[19] = read-out: Interleukin-1 alpha (IL1a), IL1A (gene 3552); assay: BSK_KF3CT_IL1a: BioMAP Diversity Plus: KF3CT Assay for Interleukin-1 alpha (IL1a) Biomarker Activity (AID 2283070); conditions: primary human keratinocytes with fibroblasts; actives raise or lower the signal
Procedure, shortened: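 IL-1a was detected by ELISA 24 h after chemical treatment of a co-culture of human skin keratinocytes and foreskin fibroblasts. Gain or loss of signal was fitted against the DMSO baseline.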

[20] = read-out: TIMP metallopeptidase inhibitor 2 (TIMP2), TIMP2 (gene 7077); assay: BSK_KF3CT_TIMP2: BioMAP Diversity Plus: KF3CT Assay for TIMP metallopeptidase inhibitor 2 (TIMP2) Biomarker Activity (AID 2283071); conditions: primary human keratinocytes with fibroblasts; actives raise or lower the signal
Procedure, shortened: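 TIMP-2 measured by ELISA at 24 h in human keratinocyte/fibroblast primary co-cultures exposed to chemicals. Both increases and decreases were fitted against DMSO. Parallel cultures were stained with SRB for total protein as an overt-cytotoxicity check.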

Measured: AC50

OCC(F)(F)C(F)(F)C(F)(F)C(F)(F)C(F)(F)C(F)(F)F
active: [2] 55.1 µM and 41.2 µM | [5] 30 µM and 49.7 µM | [8] 56.1 µM and 54.4 µM | [9] 48.6 µM and 49.4 µM | [10] 45.4 µM | [13] 49.3 µM | [14] 54.6 µM and 46 µM | [15] 47.6 µM
inactive: [1] | [3] | [4] | [6] | [7] | [10] | [11] | [12] | [13] | [15] | [16] | [17] | [18] | [19] | [20]

O=C(O)C(F)(F)C(F)(F)C(F)(F)C(F)(F)C(F)(F)C(F)(F)C(F)(F)C(F)(F)C(F)(F)C(F)(F)C(F)(F)C(F)(F)F
active: [2] 1.86 µM and 1.07 µM | [4] 7.09 µM and 4.44 µM | [5] 2.45 µM and 896 nM | [8] 2.47 µM | [9] 6.46 µM | [10] 6.27 µM | [12] 2.35 µM and 1.17 µM | [13] 1.6 µM | [14] 4.75 µM and 1.14 µM | [17] 22.5 µM | [19] 4.28 µM and 3.91 µM
inactive: [1] | [3] | [6] | [7] | [8] | [9] | [10] | [11] | [13] | [15] | [16] | [17] | [20]

O=C(O)C(F)(F)C(F)(F)C(F)(F)C(F)(F)C(F)(F)C(F)(F)C(F)(F)C(F)(F)Cl
active: [2] 39.2 µM and 41.9 µM | [5] 8.33 µM | [6] 7.33 µM and 55.2 µM | [8] 43.1 µM and 45.7 µM | [9] 30 µM and 46.9 µM | [10] 47.7 µM and 49.2 µM | [12] 21.4 µM and 34.1 µM | [13] 1.31 µM and 12.3 µM | [14] 46.8 µM and 30 µM | [15] 47.7 µM and 46.5 µM | [16] 32 µM and 25.1 µM | [17] 45 µM and 45.9 µM | [19] 30 µM and 20.5 µM | [20] 53.9 µM and 52.6 µM
inactive: [1] | [3] | [4] | [5] | [7]

OCC(F)(F)C(F)(F)C(F)(F)C(F)F
active: [15] 1.98 µM
inactive: [1] | [2] | [3] | [4] | [5] | [6] | [7] | [8] | [9] | [10] | [11] | [12] | [13] | [14] | [15] | [16] | [17] | [19] | [20]

O=S(=O)(OCC(F)F)C(F)(F)F
inactive: [1] | [2] | [3] | [4] | [5] | [6] | [7] | [8] | [9] | [10] | [11] | [12] | [13] | [14] | [15] | [16] | [17] | [18] | [19] | [20]
active: [15] 1.42 µM

FC(F)(F)C(F)(F)C(F)(F)C(F)(F)C(F)(F)C(F)(F)C(F)(F)I
inactive: [1] | [2] | [3] | [4] | [5] | [6] | [7] | [8] | [9] | [10] | [12] | [13] | [14] | [15] | [16] | [17] | [19] | [20]
active: [8] 2.64 µM

C=CC(=O)OCC(F)(F)C(F)(F)C(F)(F)C(F)(F)COC(=O)C=C
inactive: [5] | [6]
active: [1] 52.7 µM and 47.5 µM | [2] 8.28 µM and 8.38 µM | [3] 48.9 µM and 50 µM | [4] 17.7 µM and 19.7 µM | [6] 30 µM | [7] 11.5 µM and 14.4 µM | [8] 2.13 µM and 1.2 µM | [9] 5.29 µM and 5.49 µM | [10] 8.52 µM and 8.25 µM | [12] 3.49 µM and 3.32 µM | [13] 17.1 µM and 17.3 µM | [14] 3.41 µM and 3.27 µM | [15] 8.89 µM and 8.86 µM | [16] 23 µM and 24.1 µM | [17] 19.3 µM and 20.9 µM | [19] 18.6 µM and 48.2 µM | [20] 25.7 µM and 33.3 µM

COC(=O)CCC(F)(F)C(F)(F)C(F)(F)C(F)(F)F
active: [10] 30 µM
inactive: [1] | [2] | [3] | [4] | [5] | [6] | [7] | [8] | [9] | [10] | [12] | [13] | [14] | [15] | [16] | [17] | [19] | [20]
